Rows were chosen to be rich in hits. Some 3.4% of all compounds tested hit in one or more screens of this group.
Tau FP inhib – inhibitors of human tau fibril formation | P10636 | K18 P301L tau heparin fibrillization, Alexa594 FP, 6 h | Potency, µM (titrated, usually from 57.7 µM), for inactives: top-dose activity, negative = inhibition, hits mostly inhibitors | 0.39% of 280,000 active; also: nearly all actives have a fitted effect of over 55% in size
Target sequence (P10636 561-689 P618L limits assumed): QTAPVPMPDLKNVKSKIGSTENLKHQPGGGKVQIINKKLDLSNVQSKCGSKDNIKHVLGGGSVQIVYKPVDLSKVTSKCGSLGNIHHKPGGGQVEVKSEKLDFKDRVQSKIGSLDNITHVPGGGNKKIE
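Recombinant K18 P301L […], labeled with Alexa 594 at 0.24 uM over 15 uM unlabeled; heparin inducer 20 uM final; 37 C, 6 hr; FP endpoint.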
KDM4E inh – blocks human JMJD2E demethylase activity. JMJD2E catalytic domain, FDH-coupled NADH fluorescence (FDH is formaldehyde dehydrogenase). Potency, µM (highest dose often 57.1 µM), for inactives: at the top dose activity change, negative = inhibition, most hits filed as inhibitors. 1.6% of 230,000 active. AID 2147; active = well fitted inhibition curve with a large enough effect, not every such curve was filed as active; inconclusive = small, poorly fitted or top-dose-only effect, or another doubt; inactive = no such curve, though single readings can be large or run the other way;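 also: 0% = wells with enzyme and -100% = buffer wells without enzyme; nearly all actives have a fitted effect of over 50% in size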
Tau fibril ThT – blocks human tau fibril formation measured by thioflavin T; P10636; recombinant tau K18 P301L, heparin-induced fibrillization, ThT fluorescence; Potency, µM (highest dose often 57.4 µM), for inactives: at the top dose activity, negative = inhibition, hits mostly inhibitors; 2.1% of 270,000 active; also: nearly all actives have a fitted effect of over 55% in size
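Heparin-induced (20 uM) aggregation of recombinant human K18 P301L tau, 15 uM unlabeled with 0.24 uM labeled, pH 7 acetate buffer, 6 hr at 37 C with compound. Fibrils quantified by 30 uM ThT fluorescence after 1 hr ambient incubation.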
GoLoco inh red – blocks human Gai1 binding to RGS12 GoLoco peptide, red readout; Gai1:RGS12 GoLoco peptide FP, rhodamine, 10 min; AID 880; 0.44% of 230,000 active; P63096; Potency, µM (highest dose often 61.6 µM), inactives show at the highest dose activity, negative = inhibition, usual class: inhibitors; active = well fitted inhibition curve with a large enough effect, not every such curve was filed as active; inactive = no such curve, though single readings can be large or run the other way; also: nearly all actives have a fitted effect of over 30% in size
Target sequence (P63096 whole entry, looked up): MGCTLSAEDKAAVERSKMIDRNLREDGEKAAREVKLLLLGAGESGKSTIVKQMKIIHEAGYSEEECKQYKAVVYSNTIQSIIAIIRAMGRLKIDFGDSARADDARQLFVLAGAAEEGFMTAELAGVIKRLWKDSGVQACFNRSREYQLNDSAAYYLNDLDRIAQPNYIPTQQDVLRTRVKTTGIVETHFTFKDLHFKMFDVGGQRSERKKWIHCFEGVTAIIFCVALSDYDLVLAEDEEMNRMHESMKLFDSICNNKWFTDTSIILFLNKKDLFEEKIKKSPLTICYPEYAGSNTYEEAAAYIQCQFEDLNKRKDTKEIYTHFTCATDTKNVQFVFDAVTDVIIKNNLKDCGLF
Tau fluor counter – counter-screen for tau fibril formation inhibitors | Potency, µM (doses to about 57.7 µM), inactives show at the top dose activity change, negative = decrease | tau K18 P301L Alexa594 fluorescence, heparin fibrillization | 0.93% of 280,000 active; also: nearly all actives have a fitted effect of over 55% in size
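Human tau K18 P301L (15 uM unlabeled, 0.24 uM Alexa 594-labeled) in 100 mM sodium acetate pH 7 with 20 uM heparin, 6 hr at 37 C. ThT 30 uM added, 1 hr ambient; Alexa 594 FP and total fluorescence read at 555/632 nm.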
An asterisk follows results filed as active; ? = inconclusive; nt = no result shown; [ ] = remark or other dose. Unless noted, calls follow the shape of the dose curve; as a rule, active = well fitted curve in the direction sought with a large enough effect; inconclusive = small, poorly fitted or top-dose-only effect, or another doubt; inactive = no such curve, though single readings can be large; an effect the other way counts as inactive or inconclusive. Unless noted, % is scaled to controls: 0 for no effect and ±100 for the full control effect; potency is read from the fitted curve at half-maximal effect.

SMILES	Tau FP inhib	KDM4E inh	Tau fibril ThT	GoLoco inh red	Tau fluor counter
CCOc1ccc(NC(=O)c2cc(Cl)nc3ccccc23)cc1	-6%	-7%	-15%	2%	-17%
Cc1ccc(-c2cnc(C3CC3)o2)cc1S(=O)(=O)Nc1ccc(F)cc1Cl	-4%	nt	1%	nt	-12%
O=C(CSc1nc(-c2ccccc2)c(-c2ccccc2)[nH]1)Nc1nccs1	2%	?	?	10%	14µM*[quencher]
Cc1ccc(NC2=CC(=O)C(=O)c3ccccc32)cc1	?	14µM*	25µM*	-8%	?
Cc1[nH]nc(Nc2ccc(C(C)C)cc2)c1[N+](=O)[O-]	-1%	10%	13µM*	-6%	?
Cn1nnnc1SCC(=O)Nc1ccccc1N1CCOCC1	-2%	-2%	-6%	3%	-4%
CCOC(=O)C1(C)/C(=N/Nc2ccc(S(N)(=O)=O)cc2)C(=O)C(=O)N1c1ccccc1 (centres undefined)	-1%	-28%	11µM*	44%	-23%
Cc1cccc(CNC(=O)CCCn2c(=O)c3cccn3c3ccc(F)cc32)c1	-15%	nt	0%	nt	5%
CCNc1cc(N2CCCC2)ccc1[N+](=O)[O-]	0%	-2%	11µM*	2%	-13%
COc1cc(O)c(C(C)=O)c(OC)c1	-7%	2%	-3%	2%	-20%
Cc1cc(/C=N/Nc2nc(N)ncc2[N+](=O)[O-])c(C)n1-c1ccccc1F	6%	-9%	16µM*	6%	-24%
Cc1cc(C)c2c(c1)c(C)cc1nnc(SCC(=O)c3ccccc3)n12	0%	nt	-9%	nt	-9%
C=CCn1c(SCC(N)=O)nnc1-c1ccccc1O	4%	0%	1%	nt	4%
Cc1sc2nc(SCc3nc(-c4ccccc4)no3)n(-c3ccccc3)c(=O)c2c1C	-8%	5%	1%	10µM*	-4%
CCOc1ccc(NC(=O)Cn2nc(Cc3cccnc3)c3ccccc3c2=O)cc1	-7%	nt	-2%	nt	-15%
CCOc1ccc(Nc2nc3c(c(=O)[nH]2)CCCC3)cc1	?	9%	-10%	5%	-14%
CCOc1ccc(N(C)C(CNS(=O)(=O)c2ccccc2)c2ccccc2)cc1 (centres undefined)	5%	nt	-18%	nt	?
CC(C)(Oc1ccc(Br)cc1)C(=O)Nc1cc(-c2nc3ccccc3[nH]2)ccc1Cl	16µM*	nt	-1%	nt	?
COc1ccccc1N=C1SC(C(=O)Nc2cccc(Cl)c2Cl)C(N)=C1C(N)=O (centres undefined)	?	-6%	25µM*	0%	18µM*[quencher]
COc1cc(/C=N/NC(=O)c2ccc(CN(C)S(=O)(=O)c3ccc(C)cc3)cc2)ccc1O	6%	1%	?	5%	16µM*[quencher]
C/C(=N\Nc1ccc([N+](=O)[O-])cc1)c1cc2ccccc2o1	-11%	5%	2.8µM*	5%	8.9µM*[quencher]
CCOc1ccc(C2C(C#N)=C(C)NC3=C2C(=O)c2ccccc23)cc1 (centres undefined)	?	?	?	17%	20µM*[quencher]
O=C1c2ccccc2C(=O)c2c1cccc2N1CCCC1	?	3%	14µM*	78%	?
CCSc1ncc(/C=N/Nc2ccc(F)cc2)n1C	5%	3%	8.9µM*	-9%	?
Cc1nc(-c2ccc(S(=O)(=O)N(C)Cc3ccccc3)cc2)co1	4%	nt	-5%	nt	-19%
SMILES	Tau FP inhib	KDM4E inh	Tau fibril ThT	GoLoco inh red	Tau fluor counter
Cc1cc(Cl)ccc1OCC(=O)N(Cc1sccc1C)C1CCS(=O)(=O)C1 (centres undefined)	-5%	nt	-6%	nt	-13%
CCOC(=O)c1ccc(NC(=O)C2Cc3ccccc3CN2S(=O)(=O)c2ccc(Cl)cc2)cc1 (centres undefined)	?	nt	4%	nt	-28%
CCCN(CCC)S(=O)(=O)c1ccc(NC(=O)c2cc(C(=O)OC)cc([N+](=O)[O-])c2)cc1	13%	3%	-3%	-3%	8.9µM*[quencher]
CCc1ccc(-n2nc(CO)c(C(=O)NCCCCc3ccccc3)n2)cc1	8%	nt	0%	nt	8%
COc1ccc(/C=N/NC(=O)CCn2c3ccccc3c3ccccc32)cc1O	-10%	-3%	?	2%	18µM*[quencher]
CCN(CC)CCCN1C=C2C(=O)C(C)(OC(=O)CCC(=O)OC)C(=O)C=C2C=C1C1CC1 (centres undefined)	-11%[11.6 µM]	?	-10%[11.5 µM]	0%[14.2 µM]	-7%[11.6 µM]
COc1ccc(-c2cnnc(N/N=C/c3ccc(O)c(OC)c3)n2)cc1	4%	1%	1.8µM*	6%	?
CC(C)NC[C@@H](O)c1ccc(O)c2ncccc12	nt	nt	nt	4%[14.2 µM]	nt
Clc1ccc(Nc2c(-c3ccccc3Cl)nc3ccc(Cl)cn23)cc1	6%	nt	0%	nt	-20%
Cc1ccc(S(=O)(=O)c2ccccc2)cc1S	?	4%	28µM*	5%	-17%
CC(=O)Nc1ccc2nc(NC(=O)c3ccc([N+](=O)[O-])s3)sc2c1	-6%	8%	1.1µM*	-5%	?
COc1cccc(N/N=C/c2cccc(Br)c2O)c1	0%	?	18µM*	3%	18µM*[quencher]
Oc1c(C=Nc2ccccc2)sc2ccccc12	-8%[2.34 µM]	?	-4%	15%	6%[2.34 µM]
CCOc1ccc(C(=O)Nc2ccc3c(c2)OCO3)cc1OCC	3%	9%	-10%	2%	-4%
Cc1cccc(NC(=O)C2CCCN2S(=O)(=O)c2ccc3nc(-c4ccccc4)[nH]c3c2)c1 (centres undefined)	?	nt	1%	nt	20µM*[quencher]
CCOc1ccc(CNCc2c(C(=O)O)c(C)n(Cc3ccc(F)cc3Cl)c2C)cc1	4%	nt	0%	nt	0%
CCn1c(SCC(=O)c2ccc(O)c(O)c2)nnc1-c1ccccc1	0%	13µM*	?	-19%	-13%
CN=Cc1sc2ccccc2c1O	0%	?	-17%	13%	-11%
O=C(Nc1ccc(Cl)cc1Cl)NC1CCCC1	8%	-7%	4%	2%	2%
O=C(Cn1cnc([N+](=O)[O-])c1)Nc1cc(Oc2ccc(Cl)cc2Cl)cc([N+](=O)[O-])c1	?	3%	?	7%	4.5µM*[quencher]
CC(C)/C(=N\NC(=O)Nc1ccccc1)c1ccccc1	1%	-5%	1%	1%	-3%
CCOc1ccccc1Nc1nc(-c2sc(NC(=O)c3ccc([N+](=O)[O-])cc3)nc2C)cs1	?	6%	3.5µM*	-2%	7.9µM*[quencher]

Compound activity (PubChem)
